# PubChem BioAssay
# “And” between values parts separate entries of the source, which are not always exact repeats. Equal entries are not always repeated. The source made the active and inactive calls. Unless noted, no rule for the calls is given here.
# What was measured:
# [1] = HepG2 liver cancer cell viability effects, profiling panel, resazurin fluorescence, 24 h, PK04 Diversity Set (AID 1172); details: higher = more signal; also: test concentration not given here
# [2] = basal S. cerevisiae growth modulation, no modifier, primary screen, OD600, strain BY4716, 24 h, basal condition (AID 1173); details: OD600, 24 h, higher = more signal, called active from +8 up or from −8 down
# [3] = MM1S myeloma cell viability, profiling panel, resazurin fluorescence, basal, 24 h, PK04 Diversity Set (AID 1174); details: higher = more signal, called active from +8 up or from −8 down;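 also: MM1S multiple myeloma cell line; test concentration not given here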
# [4] = molecular target: Dihydroorotate dehydrogenase (quinone), mitochondrial (Plasmodium falciparum (isolate 3D7)) (UniProt Q08210); assay: PfDHODH enzyme inhibitors, primary screen, biochemical, C-terminal His tag, absorbance 600 nm (AID 1175); details: DCIP absorbance 600 nm, higher = more signal, called active from +8 up or from −8 down;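 also: recombinant parasite enzyme with a five histidine tag at its C terminus; test concentration not given here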
# [5] = P. aeruginosa biofilm formation inhibitors, primary screen, strain PAO1, LB-PBS medium, absorbance 600 nm (AID 1176); also: test concentration not given here; details: P. aeruginosa PAO1 growth/biofilm, A600, 12 h; higher = more signal
# [6] = S. cerevisiae RM11-1a growth modifiers, primary screen, strain RM11-1a, OD600, basal, 24 h (AID 1177); details: OD600, 24 h, higher = more signal, called active from +8 up or from −8 down;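 also: cultures grown under basal conditions with no added stressor; test concentration not given here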
# [7] = E. coli acrAB mutant growth effects, primary screen, E. coli filamentation inducers, strain DRC39, OD650, 24 h (AID 1178); details: higher = more signal, called active from +8 up or from −8 down;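 also: growth measured as culture turbidity by optical density at 650 nm; test concentration not given here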
# [8] = E. coli acrAB mutant growth effects, primary screen, E. coli filamentation inducers, strain DRC39, OD650, 48 h (AID 1179);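 also: screen aims at cell division blockers that make cells filament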; details: E. coli DRC39 delta-acrAB growth, higher = more signal, called active from +8 up or from −8 down
# [9] = RPMI8226 myeloma cell viability, profiling panel, resazurin fluorescence, basal, 24 h, PK04 Diversity Set (AID 1180); details: higher = more signal;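 also: RPMI8826 multiple myeloma cell line at 5000 cells per well; test concentration not given here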
# [10] = molecular target: E3 ubiquitin-protein ligase XIAP (Homo sapiens) (UniProt P98170); assay: XIAP binders, primary screen, biophysical, small-molecule microarray, fluorescence 635 nm (AID 1181); details: small-molecule microarray binding, higher = more signal;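 also: score merges 667 nm emission and signal to noise over triplicate slides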
# E3 ubiquitin-protein ligase XIAP (Homo sapiens), sequence (P98170 whole entry, looked up): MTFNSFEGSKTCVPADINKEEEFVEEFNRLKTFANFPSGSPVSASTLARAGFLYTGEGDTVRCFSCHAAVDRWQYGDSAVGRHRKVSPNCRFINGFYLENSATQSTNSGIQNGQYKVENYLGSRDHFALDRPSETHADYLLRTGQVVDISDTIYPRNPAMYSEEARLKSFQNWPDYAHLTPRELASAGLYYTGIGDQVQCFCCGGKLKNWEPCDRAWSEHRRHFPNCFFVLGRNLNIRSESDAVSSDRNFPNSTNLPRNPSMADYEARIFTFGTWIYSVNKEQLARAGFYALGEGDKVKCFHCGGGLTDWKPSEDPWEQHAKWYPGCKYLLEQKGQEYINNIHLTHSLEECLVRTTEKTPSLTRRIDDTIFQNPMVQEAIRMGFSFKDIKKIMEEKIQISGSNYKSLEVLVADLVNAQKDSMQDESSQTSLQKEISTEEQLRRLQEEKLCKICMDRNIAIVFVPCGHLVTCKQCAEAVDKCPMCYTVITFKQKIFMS
# Dihydroorotate dehydrogenase (quinone), mitochondrial (Plasmodium falciparum (isolate 3D7)), sequence (Q08210 whole entry, looked up): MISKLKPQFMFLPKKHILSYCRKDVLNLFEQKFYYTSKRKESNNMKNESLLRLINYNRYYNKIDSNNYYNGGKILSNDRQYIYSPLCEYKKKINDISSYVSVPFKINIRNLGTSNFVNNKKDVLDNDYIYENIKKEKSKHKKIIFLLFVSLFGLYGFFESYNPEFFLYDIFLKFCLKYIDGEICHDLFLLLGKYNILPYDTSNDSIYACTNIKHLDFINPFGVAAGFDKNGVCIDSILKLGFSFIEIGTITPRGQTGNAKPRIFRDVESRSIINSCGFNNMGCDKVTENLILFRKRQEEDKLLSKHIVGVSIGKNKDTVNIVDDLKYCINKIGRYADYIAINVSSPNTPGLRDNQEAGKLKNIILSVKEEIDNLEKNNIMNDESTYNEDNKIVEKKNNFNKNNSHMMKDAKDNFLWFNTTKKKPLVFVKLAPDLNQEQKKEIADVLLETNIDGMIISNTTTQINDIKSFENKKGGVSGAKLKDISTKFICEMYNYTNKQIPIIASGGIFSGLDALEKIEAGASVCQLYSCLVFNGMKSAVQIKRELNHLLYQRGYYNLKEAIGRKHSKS
structure (smiles),measurement,setting,value
CO[C@@H]1COC(=O)CC=C[C@H](C)COC(=O)[C@H](C)NC(=O)CC=C[C@H]1C,z-score,[1],0.496
same,z-score,[2],0.699 (inactive)
same,z-score,[3],0.859 (inactive)
same,composite z-score,[4],1.09 (inactive)
same,z-score,[5],-0.531 (inactive)
same,z-score,[6],1.25 (inactive)
same,z-score,[7],0.365 (inactive)
same,z-score,[8],-0.896 (inactive)
same,z-score,[9],0.74
same,composite z-score,[10],-0.0936
CCCCN1CC=CC23O[C@@H]4C=CCCOC(=O)C4[C@H]2C(=O)N(C(C)CO)[C@@H]3C1=O (stereo not given in full),z-score,[1],0.169 and -0.388
same,z-score,[2],-0.288 (inactive) and 1.12 (inactive)
same,z-score,[3],-0.201 (inactive) and -0.715 (inactive)
same,composite z-score,[4],-0.755 (inactive) and -2.42 (inactive)
same,z-score,[5],0.329 (inactive) and 0.137 (inactive)
same,z-score,[6],-0.891 (inactive) and 1.05 (inactive)
same,z-score,[7],0.0926 (inactive) and -0.474 (inactive)
same,z-score,[8],-0.25 (inactive) and -0.564 (inactive)
same,z-score,[9],-0.157 and -0.53
same,composite z-score,[10],-0.0062 and 0.744
Cc1ccc(S(=O)(=O)OC[C@@H]2CN3[C@@H](CC[C@@H](C)[C@@H]3c3ccc(Br)cc3)C(=O)O2)cc1,z-score,[1],-0.928 and 0.711
same,z-score,[2],0.212 (inactive) and 0.117 (inactive)
same,z-score,[3],0.0032 (inactive) and 0.781 (inactive)
same,composite z-score,[4],-0.559 (inactive) and 0.188 (inactive)
same,z-score,[5],0.487 (inactive) and -0.139 (inactive)
same,z-score,[6],-0.0273 (inactive) and 0.72 (inactive)
same,z-score,[7],0.393 (inactive) and -1.04 (inactive)
same,z-score,[8],0.521 (inactive) and -0.956 (inactive)
same,z-score,[9],-0.109 and 0.607
same,composite z-score,[10],1.69 and -0.0599
C[N+](C)(C)CCCCNC(=O)[C@H]1C[C@H]2C(=O)N[C@@H](CCCC[N+](C)(C)C)C(=O)N2[C@H]1c1ccc(O)cc1,z-score,[1],-0.168 and 0.0318
same,z-score,[2],0.889 (inactive) and 0.811 (inactive)
same,z-score,[3],-0.531 (inactive) and -0.416 (inactive)
same,composite z-score,[4],-29.8 (active) and -29.4 (active)
same,z-score,[5],0.227 (inactive) and 2.5 (inactive)
same,z-score,[6],0.659 (inactive) and 0.409 (inactive)
same,z-score,[7],0.0769 (inactive) and -0.869 (inactive)
same,z-score,[8],0.0835 (inactive) and -1.41 (inactive)
same,z-score,[9],-0.891 and -1.06
same,composite z-score,[10],0.104 and 0.0015
C=CCN(CCCC)C(=O)C1N(CCCCCCO)C(=O)C2C(C(=O)O)C3C=CC21O3 (stereo not given),z-score,[1],0.063 and -0.938
same,z-score,[2],0.569 (inactive) and 0.411 (inactive)
same,z-score,[3],-0.76 (inactive) and -0.768 (inactive)
same,composite z-score,[4],-0.669 (inactive) and -0.0254 (inactive)
same,z-score,[5],0.109 (inactive) and -0.388 (inactive)
same,z-score,[6],-0.751 (inactive) and -0.681 (inactive)
same,z-score,[7],0.03 (inactive) and -0.0327 (inactive)
same,z-score,[8],-0.146 (inactive) and -0.105 (inactive)
same,z-score,[9],-0.704 and -0.992
same,composite z-score,[10],-0.124 and 0.18
C=CCN(C(=O)C1N(CCCCCCO)C(=O)C2C(C(=O)O)C3C=CC21O3)C(C)(C)C (stereo not given),z-score,[1],-1.01 and -0.273
same,z-score,[2],0.158 (inactive) and 0.0807 (inactive)
same,z-score,[3],-0.184 (inactive) and -0.49 (inactive)
same,composite z-score,[4],-0.708 (inactive) and -0.59 (inactive)
same,z-score,[5],-0.401 (inactive) and -0.484 (inactive)
same,z-score,[6],-0.37 (inactive) and -1.03 (inactive)
same,z-score,[7],-0.739 (inactive) and -0.371 (inactive)
same,z-score,[8],-0.467 (inactive) and -0.281 (inactive)
same,z-score,[9],-0.106 and -0.445
same,composite z-score,[10],-0.227 and -0.231
CCCCCN1CC=CC23O[C@@H]4C=CCCOC(=O)C4[C@H]2C(=O)N(C(C)CO)[C@@H]3C1=O (stereo not given in full),z-score,[1],1.77 and 0.86
same,z-score,[2],-0.252 (inactive) and 1 (inactive)
same,z-score,[3],1.24 (inactive) and -0.0383 (inactive)
same,composite z-score,[4],-1.97 (inactive) and -0.391 (inactive)
same,z-score,[5],-0.193 (inactive) and 0.0683 (inactive)
same,z-score,[6],-0.0686 (inactive) and 0.825 (inactive)
same,z-score,[7],0.213 (inactive) and 0.0972 (inactive)
same,z-score,[8],-0.123 (inactive) and -0.105 (inactive)
same,z-score,[9],1.18 and -0.0579
same,composite z-score,[10],0.216 and -0.323
C=CCN(CCCCC)C(=O)C1N(c2ccc(CCO)cc2)C(=O)C2C(C(=O)O)C3C=CC21O3 (stereo not given),z-score,[1],-0.572 and -0.506
same,z-score,[2],-0.058 (inactive) and 0.644 (inactive)
same,z-score,[3],-0.933 (inactive) and -1.12 (inactive)
same,composite z-score,[4],-0.0016 (inactive) and 0.598 (inactive)
same,z-score,[5],0.317 (inactive) and 0.606 (inactive)
same,z-score,[6],-0.611 (inactive) and -0.297 (inactive)
same,z-score,[7],-0.623 (inactive) and -0.0654 (inactive)
same,z-score,[8],-0.689 (inactive) and -0.552 (inactive)
same,z-score,[9],-0.871 and -1.15
same,composite z-score,[10],-0.193 and -0.0559
